The values below come from PubChem BioAssay AID1851 (National Center for Advancing Translational Sciences (NCATS), 2009).

Several values for one entry are separate records, joined by “and”; a condition that tells them apart may be missing. Equal values may be shown once. Hit rate of the full screen: of about 16,000 compounds, about 5,800 (36%) were called active. Inconclusive results (about 23%) are left out. The call rests on the fitted dose curve; in most records, active means well fitted curve in the direction sought with a large enough effect; inconclusive means small, poorly fitted or top-dose-only effect, or effect the other way; inactive means no such curve, though single readings can be large or run the other way. The list shows a part of the results. Some compounds were tested as several samples or in several runs, with calls that do not always agree.
On the % scale 0 is the no-effect control and ±100 the full control effect.

The target in this assay is Cytochrome P450 2C19 (Homo sapiens) (UniProt P33261). The assay is described as follows: Cytochrome panel assay with activity outcomes. The following applies: recombinant CYP, pro-luciferin dealkylation, luminescence, p450-cyp2c19; series mostly up to 57.1 µM; activity, negative = inhibition: at the top concentration.
Cytochrome P450 2C19 (Homo sapiens), sequence (P33261 whole entry, looked up): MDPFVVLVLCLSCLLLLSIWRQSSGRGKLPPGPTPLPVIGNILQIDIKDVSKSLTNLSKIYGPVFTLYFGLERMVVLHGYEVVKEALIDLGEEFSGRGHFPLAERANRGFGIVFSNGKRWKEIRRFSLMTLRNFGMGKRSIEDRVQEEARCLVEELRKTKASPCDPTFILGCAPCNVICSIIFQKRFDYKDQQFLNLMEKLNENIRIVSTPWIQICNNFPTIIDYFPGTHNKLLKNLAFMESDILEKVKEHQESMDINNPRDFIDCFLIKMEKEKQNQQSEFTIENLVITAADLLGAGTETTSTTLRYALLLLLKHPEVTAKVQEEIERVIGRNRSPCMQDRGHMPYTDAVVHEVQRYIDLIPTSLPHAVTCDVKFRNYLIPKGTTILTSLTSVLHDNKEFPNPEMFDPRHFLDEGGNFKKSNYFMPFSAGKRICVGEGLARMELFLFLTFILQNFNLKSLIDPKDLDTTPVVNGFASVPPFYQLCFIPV
As to `CCCCNN`, the activity, negative = inhibition is -44.3% [at 11.4 µM] (inactive). Consider `C[C@@H](C(=O)O)c1ccc(-c2ccccc2)c(F)c1`, for which the half-maximal activity concentration (AC50) (in general, the concentration giving half of the maximal activity seen) is “inactive and 631 nM (active)”. On the same count and under the same terms, the same measure for `Cc1cc(SCC(=O)c2cccs2)nc2c(C)cccc12`: 3.16 µM (active). For the compound `CCOc1ccc(/C=C/C2=Cc3c(sc(NC(=O)CSc4n[nH]c(N)n4)c3C#N)C(C)(C)C2)cc1`, the AC50 is 10 µM (active).

Take `O=C(NNC(=S)NC(=O)c1cccnc1)c1ccccc1`: the “activity, negative = inhibition” value was -21.7% (inactive). With `O=C(CSc1nc2ccccc2o1)N1c2ccccc2Sc2ccc(Cl)cc21`, the AC50 was 2.51 µM (active). With `CSc1ccccc1N1CCN(C(=O)Nc2ccc3c(c2)NC(=O)CO3)CC1`, the AC50 was 7.94 µM (active).

Turning to `CCOC(=O)CSc1cc(CS(=O)c2ccc(Cl)cc2)nc(-c2ccccc2)n1` (centres undefined), the half-maximal activity concentration (AC50) is 0.126 µM (active). Still for that read-out and setting: the same measure for `N#C/C(=C\c1ccc(N2CCCC2)c([N+](=O)[O-])c1)c1nc2ccccc2[nH]1`: 1 µM (active).

With `CCC(=O)Nc1c2c(nc3c1CCC3)CCCC2`, the “activity, negative = inhibition” value is -14.8% (inactive).

For the compound `COc1cccc(CSc2nnc(C(F)(F)F)n2Cc2ccc(F)cc2)c1`, the half-maximal activity concentration (AC50) was 3.16 µM (active). With `C[N+](C)(C)CCC(=O)c1cccc2ccccc12`, the “activity, negative = inhibition” value was -12.3% (inactive). Still for that read-out and setting: then `O=C(O)c1ccc(Sc2nnnn2-c2ccccc2)c([N+](=O)[O-])c1`, with -3.77% (inactive).

Regarding `CN(C)c1ncc2nc(CCc3ccccc3)c(=O)n(Cc3ccc(F)cc3)c2n1`, the AC50 was 0.794 µM (active). Take `CC(c1ccccc1C(O)c1ccccc1)N(C)C` (centres undefined): the “activity, negative = inhibition” value was -16.6% (inactive).

Regarding `O=C(CSc1nnc(CNc2ccc(F)cc2)o1)N1c2ccccc2Sc2ccccc21`, the AC50 is 2.82 µM (active). The same measure, in the same setting: then `CCN(C(=S)Nc1ccccc1F)C1CCCCC1`, with 3.98 µM (active); and `CN(CCc1ccccn1)c1ccc2c(c1)C(=O)c1ccccc1-2`, with 2.51 µM (active); and `COc1ccccc1CNc1ccnc(-c2ccc3c(c2)OCO3)n1`, with 3.16 µM (active).

On to `O=S(=O)(c1cccc(C(F)(F)F)c1)N1CCC(c2cc(-c3cccc4ccccc34)n[nH]2)CC1`, for which the half-maximal activity concentration (AC50) is 7.08 µM (active). On to `Cc1ccc(NC(=O)C2C3CCCC2C3c2ccccc2)cc1C` (centres undefined), for which the AC50 result was “inactive”.

Consider `COC(=O)C(NNc1ccccc1)(NC(=O)c1ccccc1F)C(F)(F)F` (centres undefined), for which the concentration at half-maximal activity (AC50) was 2.24 µM (active).

In the case of `Clc1ccc2c(c1)C(N1CCNCC1)=Nc1ccccc1O2`, the activity, negative = inhibition was -17.2% [at 25.6 µM] (inactive). On the same count and under the same terms, the same measure for `O=C(N/N=C1/C[C@@H](O)[C@@H](O)[C@@H]2[C@H]3C(=O)N(c4ccc(F)cc4F)C(=O)[C@@H]3CC[C@@H]12)OCc1ccccc1`: -16.8% [at 11.4 µM] (inactive).

As to `O=C1C2C3C=CC(C3)C2C(=O)N1/N=C/c1cn(Cc2ccc(F)cc2)c2ccccc12` (centres undefined), the AC50 is 11.2 µM (active).

Take `Cc1cc(=O)c2c(O)c(O)ccc2o1`: the “activity, negative = inhibition” value was -24.3% (inactive). Turning to `Cc1ccc(/C=C/C(=O)N2CC(C)CC(C)C2)o1` (centres undefined), the half-maximal activity concentration (AC50) was 11.2 µM (active). On the same count and under the same terms, the same measure for `CCNc1ncc2nc(C)c(=O)n(CCc3ccccc3)c2n1`: 0.316 µM (active). With `N=C(N)SCc1ccc(Cl)cc1Cl` (tested in a mixture with another compound), the activity, negative = inhibition was -2.42% [at 11.4 µM] (inactive). Still for that read-out and setting: then `COc1ccc(-n2c(CNC(=O)c3ccc(S(=O)(=O)N4CCCC4)cc3)n[nH]c2=S)cc1`, with -27.5% (inactive). In the case of `C[C@@H](C(=O)Nc1ccc2ccccc2c1)[C@H]1C[C@]1(C)[C@H](NC(=O)Oc1ccc(F)cc1)c1ccccc1`, the “activity, negative = inhibition” value was -37.1% (inactive).

Turning to `COC(=O)N1CCC2(CCN(Cc3ccccc3OC)CC2)CC1`, the “activity, negative = inhibition” value was -39% (inactive). As to `CC(C)N=c1scc(-c2ccco2)n1/N=C/c1ccc(O)c(O)c1`, the half-maximal activity concentration (AC50) is 7.94 µM (active). Take `COc1cccc(-c2cncnc2NCc2ccc(OC)cc2OC)c1`: the AC50 was 1.26 µM (active). As to `CC1(C)CC(NCc2ccc3c(c2)OCO3)CCO1` (centres undefined), the AC50 is 11.2 µM (active). For the compound `O=C(c1cccc(F)c1)N1CCC2(CCN(Cc3ccccc3)CC2)CC1`, the “activity, negative = inhibition” value was -9.16% (inactive).

`O=C(O)CCc1ccc(-c2ccccc2)[nH]1`: the activity, negative = inhibition is -7.89% [at 11.4 µM] (inactive). `CC(C)N(CCC(=O)c1ccc2ccccc2c1)Cc1ccccc1`: the “activity, negative = inhibition” value is 4.32% (inactive). Still for that read-out and setting: the same measure for `Cc1nc2cnc(N3CCOCC3)nc2n(C)c1=O`: -28.1% (inactive). `Cc1ccc(O)c(C(=O)c2cc(C#N)c(=O)n(-c3c(C)n(C)n(-c4ccccc4)c3=O)c2)c1`: the “activity, negative = inhibition” value was -13.2% (inactive). `O=C(O)C[C@@H]1CCCc2ccccc2[C@H]1O`: the “activity, negative = inhibition” value was 3.65% (inactive). As for `CCc1ccc2c(c1)c(N=NC1=NC(=O)CS1)c(O)n2CC`, the “activity, negative = inhibition” value is -18.3% (inactive). With `CCOc1ccc(-n2c(SCC(=O)Nc3ccc(OC)cc3)nc3c(c2=O)SCC3)cc1`, the half-maximal activity concentration (AC50) is 7.08 µM (active). Take `O=C(O)c1cc2ccccc2c(Cc2cc3ccccc3c(C(=O)O)c2O)c1O` (tested in a mixture with another compound): the activity, negative = inhibition is -22.9% [at 25.6 µM] (inactive). On the same count and under the same terms, then `CC(C)=CCC/C(C)=C/CO/N=C1/C[C@@H](O)[C@@H](O)[C@@H]2[C@@H]3C(=O)N(Cc4ccc5c(c4)OCO5)C(=O)[C@H]3CC[C@H]12`, with -41.4% [at 11.4 µM] (inactive); and `COc1ncc2nc(-c3ccccc3)c(=O)n(C)c2n1`, with -34.3% (inactive). Consider `O=c1onc2n1-c1cc(Br)ccc1OC2`, for which the “activity, negative = inhibition” value is 5.02% (inactive). Consider `O=C(Cn1ccc(=O)[nH]c1=O)Nc1ccc(C(=O)O)c(O)c1`, for which the “activity, negative = inhibition” value was 40.8% [at 11.4 µM] (inactive). Still for that read-out and setting: then `Oc1ccc(Cc2nccc3cc(O)c(O)cc23)cc1O`, with -17.6% [at 11.4 µM] (inactive).
